Experiment [1] can be described thus: liver-stage malaria parasite growth inhibition, primary screen, cell-based, HepG2, luciferase luminescence, HepG2 viability (AID 624349; in the data active = parasite load remaining mostly below about 12%, no sharp cut-off; inactive = mostly above about 10%;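 note: 100% = mean of DMSO negative control wells on the same plate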). Conditions: P. berghei liver stage in HepG2, luciferase luminescence, concentration not given here; parasite load remaining: stronger effect = lower value; viability: measured here: HepG2 viability without parasites.
Experiment [2] is described as follows: differential killing of epithelial or mesenchymal cells, primary screen, imaging, PC-3E GFP, TEM4-18 mCherry, co-culture (AID 1345086;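 active = compounds killing one labelled cell type while sparing the other, by normalised counts and ratio limits, not self-fluorescent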;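 for all read-outs here: cells exposed to compound for 72 h before imaging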;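 for red/green cell ratio (normalised): normalised mesenchymal count divided by normalised epithelial count so high means epithelial killing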). The following applies: imaging cell counts, at 1 µM; for red/green cell ratio (normalised): actives lie on both sides, counts scaled to control wells, 1 = unselective.
A short description of experiment [3]: JHH-DIPG-1 glioma cell viability, MIPE5.0 library, CellTiter-Glo luminescence, qHTS (AID 1347067).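 Note: cells exposed to compound for 48 hours before readout.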 The following applies: JHH-DIPG-1 glioma viability, CellTiter-Glo ATP luminescence. In general terms: Cellular ATP, detected with luciferase, serves as a proxy for viable cell number.
Experiment [4] can be described thus: sensitizers of A549 cells to miR-34 induction, primary screen, imaging, A549 dox-inducible miR-34, nuclei and caspase counts (AID 1347080;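 active = compounds whose cell count with miR-34 switched on is under 0.7 times the count with it off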). Conditions: A549 miR-34 inducible, Hoechst nuclei count, 48 h.
A short description of experiment [5]: survival rescue of mitochondrial mutant cells in low glucose, primary screen, MELAS cybrids, Rieske KO mouse fibroblasts, CellTiter-Glo (AID 1508586;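 active = mean z-score across replicates of 1.96 or higher in either the MELAS or the Rieske mutant cell line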;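 note: z relative to plate mean and SD of compound and empty wells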).
Experiment [6] addresses NAD(+) hydrolase SARM1 (Homo sapiens) (UniProt Q6SZW1). Put plainly: SARM1 TIR NADase inhibitors, cell lysate, NAD-Glo luminescence (AID 1508614;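 active = compound whose remaining NAD level is above about 45 nM, limit read from the data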;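 note: higher remaining NAD means stronger inhibition of SARM1 NADase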). Conditions: SAM-TIR HEK293T lysate NADase, at 1 µM, stronger effect = higher value.
Experiment [7] is described as follows: viability rescue of complex I mutant cybrids, primary screen, cell-based, galactose medium, ATP luminescence (AID 1645843;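 active = z-score of at least 1.8 in each of two replicates, scored against plate mean and spread of sample wells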;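 note: positive z means more ATP and so rescue of galactose-driven cybrid death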). The following applies: complex I mutant cybrid cells, 72 h, stronger effect = higher value.
Experiment [8] is described as follows: growth inhibition of DIPG glioma cells, dose response, cell-based, SU-DIPG-XVII, MIPE5.0, CellTiter-Glo, qHTS (AID 1347060).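 For AC50: cells exposed to compound for 48 hours before viability readout.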 Conditions: SU-DIPG-XVII viability, CellTiter-Glo ATP luminescence.
A short description of experiment [9]: viability loss in pontine glioma line – cell-based, SU-DIPG-XXV, MIPE5.0, CellTiter-Glo, qHTS, dose response (AID 1347065).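 Note: cells exposed to compound for 48 hours before ATP readout.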 The following applies: CellTiter-Glo ATP luminescence.
Experiment [10] is described as follows: LFS_MB_P medulloblastoma growth inhibition, cell-based, chromothripsis tumors, cisplatin or BGB combos (AID 1671449; in the data active = inhibition above about 80%;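 note: cells exposed for 96 hours; 0% = vehicle DMSO and 100% = killing by high DMSO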). Conditions: LFS_MB_P medulloblastoma cells.
A short description of experiment [11]: HDN33 neuroblastoma growth inhibition, cell-based, chromothripsis tumors, cisplatin or BGB combos (AID 1671450; in the data active = inhibition above about 80%;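 note: cells exposed to compound for four days; 0% = vehicle DMSO and 100% = cell killing by high DMSO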). Conditions: HDN33 neuroblastoma cells, stronger effect = higher value.
Experiment [12] in a line: ICB984 medulloblastoma cell growth inhibition, synergistic combos for chromothripsis tumors, cisplatin or BGB combos (AID 1671451; call rule not given here;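 note: cells exposed for 96 hours before readout; 0% = vehicle DMSO and 100% = killing by high DMSO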). Conditions: ICB984 medulloblastoma cells, drug combinations, stronger effect = higher value.
Experiment [13] is described as follows: HTB85 osteosarcoma cell growth inhibition, synergistic combos for chromothripsis tumors, BGB or cisplatin IC20 combos (AID 1671453; in the data active = inhibition above about 80%;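 note: cells exposed for 96 hours before readout; 0% = vehicle DMSO and 100% = high DMSO killing control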). The following applies: HTB85 osteosarcoma cells, drug combinations, stronger effect = higher value.
A short description of experiment [14]: MDA-MB-436 breast carcinoma cell growth inhibition, synergistic combos for chromothripsis tumors, BGB or cisplatin combos (AID 1671458; call rule not given here;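 note: cells exposed for 96 hours; 0% = vehicle DMSO and 100% = killing by high DMSO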). Conditions: MDA-MB-436 breast carcinoma growth inhibition, drug combinations, stronger effect = higher value.
Setting [15] is: measured here: epithelial PC-3E GFP cell survival.
The mark [16] stands for this setting: measured here: mesenchymal TEM4-18 mCherry cell survival.
The mark [17] stands for this setting: stronger effect = lower value, cell number ratio, induced over uninduced.
Setting [18] is: measured here: relative caspase fold change +Dox/-Dox.
The mark [19] stands for this setting: measured here: total cells with miR-34 induction, stronger effect = lower value.
[20] abbreviates: measured here: total cells without miR-34 induction.
Where [21] appears, read: MELAS cybrid survival, CellTiter-Glo 48 h, stronger effect = higher value.
Setting [22] is: Rieske KO mouse fibroblast survival, CellTiter-Glo 72 h.

Values joined by “and” are separate entries in the source; they are usually repeats but may differ in a detail not shown here. Equal values may be shown once. Records with an inconclusive call do not appear. Active and inactive are the calls of the source. Unless noted, no cut-off is given here; in the data, nearly all actives have AC50 up to about 26 µM.

NAD(+) hydrolase SARM1 (Homo sapiens), sequence (Q6SZW1 whole entry, looked up): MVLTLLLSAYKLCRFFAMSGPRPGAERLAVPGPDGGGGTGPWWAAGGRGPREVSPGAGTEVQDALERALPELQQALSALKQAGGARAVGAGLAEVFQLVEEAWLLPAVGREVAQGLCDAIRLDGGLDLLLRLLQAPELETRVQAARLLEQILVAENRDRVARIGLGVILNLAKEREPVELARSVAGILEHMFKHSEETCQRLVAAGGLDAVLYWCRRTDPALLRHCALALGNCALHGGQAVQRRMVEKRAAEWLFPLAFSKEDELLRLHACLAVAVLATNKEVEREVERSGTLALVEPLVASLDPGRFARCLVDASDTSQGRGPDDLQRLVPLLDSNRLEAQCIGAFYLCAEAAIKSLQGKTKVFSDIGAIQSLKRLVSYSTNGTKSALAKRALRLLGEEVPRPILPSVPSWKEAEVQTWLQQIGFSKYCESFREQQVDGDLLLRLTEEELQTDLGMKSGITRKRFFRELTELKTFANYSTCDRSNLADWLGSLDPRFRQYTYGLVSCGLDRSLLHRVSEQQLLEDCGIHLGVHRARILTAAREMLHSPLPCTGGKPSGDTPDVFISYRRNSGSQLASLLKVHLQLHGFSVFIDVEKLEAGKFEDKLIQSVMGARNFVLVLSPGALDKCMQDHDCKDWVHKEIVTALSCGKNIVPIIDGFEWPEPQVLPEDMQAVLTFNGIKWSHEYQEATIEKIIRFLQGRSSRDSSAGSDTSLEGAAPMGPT

What is called viability is a read-out of living cells in per cent, often relative to untreated cells. `N#CC(c1ccc(Cl)cc1)c1c(Cl)cc(-n2ncc(=O)[nH]c2=O)cc1Cl` (stereo unspecified): the parasite load remaining in [1] was 30.6% (inactive). The compound also displayed a viability in [1] of 99%. Besides, the red/green cell ratio (normalised) in experiment [2] is 0.84 (inactive). Also, the figures for the normalised cell number in experiment [2] (setting [15]) and in experiment [2] (setting [16]) were 1.03 and 0.86, respectively. Besides, the compound was called inactive in experiment [3]. The fold change in [4] (setting [17]) is 0.879 (inactive) and 0.842 (inactive); in experiment [4] (setting [18]), 1.15 and 1.36. Further, the cell count in [4] (setting [19]) was 7450 and 8470; in experiment [4] (setting [20]), 8480 and 10000. The z-score in experiment [5] (setting [21]) is -0.404 (inactive) and -1.37 (inactive) and -0.711 (inactive); in [5] (setting [22]), 0.144 and -0.703 and -0.429; in experiment [7], -0.445 (inactive). The remaining NAD in [6] was 10 nM (inactive).

A word on the AC50: it is the midpoint of the concentration-response curve, whichever way the signal moves. As usually defined, the inhibition is the drop in the measured response relative to a control, in per cent. Consider `Cc1c(-c2cnccn2)ssc1=S`, for which, in experiment [1], the parasite load remaining was 10.1% (inactive). In experiment [1], this compound registered a viability of 65%. Further, the red/green cell ratio (normalised) in [2] is 1.09 (inactive). Besides, the values for the normalised cell number in [2] (setting [15]) and in [2] (setting [16]) were 0.9 and 0.98, respectively. For the same compound, the AC50 in experiment [8] is 10.5 µM (active); in [9] it was 11.8 µM (active); in [3], 14.8 µM (active). In addition, the fold change in experiment [4] (setting [17]) is 0.88 (inactive); in experiment [4] (setting [18]) it was 1.25. Also, the values for the cell count in [4] (setting [19]) and in experiment [4] (setting [20]) were 9050 and 10300, respectively. The figures for the z-score in [5] (setting [21]), in [5] (setting [22]) and in experiment [7] were 0.683 (inactive), -0.106 and -0.085 (inactive), respectively. The remaining NAD in experiment [6] was 10 nM (inactive). Besides, the inhibition is -20.5% (inactive) in experiment [10] (at 0.5 µM, stronger effect = higher value); -19.2% in experiment [10] (measured here: combination with BGB IC20, at 0.005 µM); -19% in experiment [10] (measured here: combination with BGB IC40, at 0.005 µM); -17.6% in experiment [10] (measured here: combination with BGB IC40, at 0.05 µM); -32.1% in experiment [10] (measured here: combination with cisplatin, at 0.5 µM, stronger effect = higher value); -10.5% in experiment [10] (measured here: combination with cisplatin, at 5 µM, stronger effect = higher value). Moreover, the inhibition in experiment [11] (BGB combo, at 5 µM) was -58.5%; in experiment [11] (at 0.5 µM), -42% (inactive); in [11] (cisplatin combo, at 5 µM) it was -70%; in experiment [11] (measured here: with BGB IC20 combination, at 0.5 µM), -31.4%; in [11] (measured here: with cisplatin IC20 combination, at 0.5 µM), -48.3%; in [11] (single agent, at 5 µM), -46.9%. For the same compound, the inhibition in experiment [12] (BGB IC20 combo, at 0.005 µM) is -28.8%; in experiment [12] (BGB IC40 combo, at 0.005 µM), -23.8%; in [12] (BGB IC40 combo, at 0.05 µM), -8.66%; in experiment [12] (at 0.5 µM) it was -19.7% (inactive); in experiment [12] (cisplatin combo, at 0.05 µM), -8.66%; in experiment [12] (cisplatin combo, at 0.5 µM), -33.7%. Moreover, the inhibition is -21.2% in experiment [12] (cisplatin combo, at 5 µM); -0.147% in experiment [12] (measured here: 5 uM single agent, at 5 µM); -26% (inactive) in experiment [13] (at 0.5 µM); -48% in [13] (measured here: with BGB IC20, at 0.5 µM); -29.8% in [13] (measured here: with BGB IC20, at 5 µM); -19.3% in [13] (measured here: with cisplatin IC20, at 0.5 µM). The inhibition in experiment [13] (measured here: with cisplatin IC20, at 5 µM) is 6.84%; in experiment [13] (single agent, at 5 µM), -28%; in experiment [14] (at 0.5 µM), -20.6% (inactive); in experiment [14] (measured here: BGB combination, at 0.5 µM), -19.7%; in experiment [14] (measured here: BGB combination, at 5 µM), -36%; in [14] (measured here: cisplatin combination, at 0.5 µM), -33%. Also, the inhibition in experiment [14] (measured here: cisplatin combination, at 5 µM) is -12.1%.

On to `OC[C@@H](O)[C@@H](O)[C@H](O)[C@@H](O)CO`, for which the parasite load remaining in experiment [1] was 34.8% (inactive). In experiment [1], this compound displayed a viability of 97.5%. The red/green cell ratio (normalised) in experiment [2] is 1.05 (inactive). Besides, the normalised cell number in experiment [2] (setting [15]) turned out to be 1.02; in [2] (setting [16]), 1.06. Besides, the compound was classed as inactive in experiment [8], in experiment [9] and in experiment [3]. The fold change in [4] (setting [17]) is 0.939 (inactive); in [4] (setting [18]) it was 3.07. Besides, the results for the cell count in experiment [4] (setting [19]) and in experiment [4] (setting [20]) were 11500 and 12200, respectively. For the same compound, the remaining NAD in experiment [6] is 10 nM (inactive).

For the compound `CC(NCCc1ccc(O)cc1)C(O)c1ccc(O)cc1` (stereo unspecified), in [1], the parasite load remaining was 92.5% (inactive) and 43.7% (inactive). Further, the viability in experiment [1] was 69.7% and 91.3%. The red/green cell ratio (normalised) in experiment [2] was 1.16 (inactive). Moreover, the values for the normalised cell number in experiment [2] (setting [15]) and in experiment [2] (setting [16]) were 0.9 and 1.05, respectively. Also, the outcome in [8], in experiment [9] and in experiment [3] was inactive. Moreover, the fold change in experiment [4] (setting [17]) is 0.955 (inactive); in experiment [4] (setting [18]), 3.65. The results for the cell count in [4] (setting [19]) and in experiment [4] (setting [20]) were 12000 and 12600, respectively.

The record behind these values is PubChem BioAssay.
